Measurements published in the supplement of paper PMC5499739.
In all, about 16,000 sequences were measured (“Z-score”: median about -0.37, highest 2% from about 3.2 on). The full list was thinned out, with the highest values kept by preference.

Test system: RBM10 RRM1-ZnF (GST-tagged construct)
Experiment: RNAcompete 7-mer binding Z-score; higher = stronger binding preference
Protocol: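 RNAcompete: 20 pmol GST-tagged RBM10 RNA-binding constructs were incubated with a designed RNA pool of about 241,000 sequences up to 41 nt (1.5 nmol) on glutathione beads for 30 min at 4 °C and washed. Bound RNAs were identified by microarray hybridisation. Each RNA 7-mer is scored by a one-sided Z-score of its enrichment, computed over probes that contain the 7-mer within longer pool sequences.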

Sequence | RNAcompete 7-mer binding Z-score
CAGCUCG | -0.704
AGGAAUG | 2.25
UCCAUUA | -0.75
GGAUGGU | 3.9
AACCGGC | -0.6
AAACGGU | 1.16
AAAAAGG | 2
AUGCGAG | 0.569
GUGGGAC | 2.35
GGAGCGA | 2.71
AACCCCA | -0.483
GACCAUU | -0.915
AGGAUGG | 3.77
UUCGUUG | -0.162
UGACCCC | -0.246
GUGUGGG | 3.93
AGAUGGU | 1.71
CAGUGGA | 1.38
AGGUUCA | -0.0285
AUGAAGG | 2.96
AGGGGCG | 2.28
CGAUUGG | 0.949
AGUGGGA | 4.13
AAAAUAU | -0.324

Sequence | RNAcompete 7-mer binding Z-score
AAAGGAA | 3.32
UAGGGCU | 1.42
CAAUGAA | -0.496
GGUAUGG | 4.22
GGAGGAU | 2.46
UCGGGUG | 2.34
GGGAGGU | 3.68
CCGUUCC | -0.967
AAGGGAG | 3.99
GCUAACA | -0.399
UAUGGGC | 1.47
UUGGGGG | 3.56
GGGAGUA | 2.53
CAGGGAG | 2.8
AGGGGGC | 1.83
CACCGCG | 0.069
GUAGUUC | -0.243
CAGGGUC | 1.09
GGGGUAU | 3.17
GGGAAGA | 3.86
CGUGGGA | 2.33
GAUUGGG | 3.62
CACGGGA | 1.5
AGGAGGU | 2.47

Sequence | RNAcompete 7-mer binding Z-score
CGGGUGG | 3.64
UAUGGCA | 0.413
AGGAGUG | 2.91
GGUGGGA | 4.26
AGUCAGU | 0.0105
GGUGGGU | 3.78
CAAGGGU | 2.65
AGAAUGU | 0.235
GACUUGA | -0.496
AACGGAC | 0.413
CUACAAC | -0.668
GAGGGUA | 3.95
AAUGCGC | -0.428
CGGGAGG | 3.02
GGCCUAU | -0.565
UUUGGGG | 2.72
CACCAAU | -0.639
ACCAGGA | 0.823
AAUGGGG | 4.2
CAGGGGG | 2.94
UGGGGGG | 4.02
GUGAGGC | 1.53
UUUGCGU | -0.642
UUCUUUG | -0.659

Sequence | RNAcompete 7-mer binding Z-score
CGGUGGA | 2.43
GGGAACA | 2.67
GGAGGAA | 2.93
UAAAUAG | -0.0674
GGAAAAA | 1.86
UGUCUCG | -0.649
AGGAACU | -0.0155
UUGGGUC | 1.04
GGUGUGG | 4.32
AGAAGCU | -0.48
GUUUCGA | -0.396
CAAGGAG | 2.17
ACAGGGC | 1.84
GUUUGGA | 1.36
UAGGGGA | 3.71
CAUGGGU | 2.24
AUUCCUA | -0.756
CGAAAGG | 2.19
GUAGAGG | 3.56
UAAGGAG | 1.97
AAAUGGG | 4.08
UCGGUGU | 0.524
AGGAGGA | 2.25
UGGAAAG | 2.84

Sequence | RNAcompete 7-mer binding Z-score
AGUGUGG | 2.95
GGACUAU | 0.000789
GGUAGGU | 3.31
CGUUACU | -0.558
ACAGGGU | 2.94
UAGUCGA | -0.191
GUGAGGG | 3.75
UAGGGAG | 3.25
UCGGGUU | 1.12
CGGGGAA | 2.71
UGGGUAG | 3.5
UAAUGCA | -0.386
UUGGGAG | 2.68
CGAACAU | -0.503
AGGGGAA | 3.57
CAGUGGG | 2.24
GAGAAGA | 1.22
CGAGGGC | 1.06
UGGGAAU | 2.53
GUGGAAA | 2.63
AUGCAAG | 0.472
GCAGGGG | 3.32
UCUUGAA | -0.785
AGAAGGU | 3.26

Sequence | RNAcompete 7-mer binding Z-score
CGUAGGG | 1.94
GAGGCCG | 0.0723
UAUGUGA | 0.118
UCGACGA | -0.327
UGCGGGC | 1.13
GGACAGG | 3.3
ACAUUGG | 0.553
UGCUGUG | -0.119
GAUGGUC | 0.563
AAUGGUU | 2.44
AAUGCCC | -0.613
GAGGAAA | 2.27
UCGAAGA | -0.171
AUGCGUU | -0.405
CGUAGAG | 0.381
CCAGCAA | -0.617
GAGGGGG | 2.9
GGCGGGG | 3.96
AGGGGAG | 2.9
AUGGUAG | 2.74
GCCAGAG | 0.00729
AUGGGUA | 3.54
GAAGGAU | 3.32
GAACGGG | 4.25

Sequence | RNAcompete 7-mer binding Z-score
AUGGACG | 2.69
GCUGGGA | 2.03
UGGAGGU | 2.84
GAGACCA | -0.126
UUACAAA | -0.305
GUUUCAC | -0.597
UUAUAAC | -0.704
AGCGGAC | 1.16
GGGAUAC | 2.5
UUUUUAA | -0.652
GGUUAGU | 1.7
ACGGGUC | 1.19
UAGGAGG | 2.77
AGGAAGA | 1.7
ACGCCAU | -0.665
AGGAAUA | 0.881
GAAUGGG | 4.76
AAGGGUU | 4.07
GAAGUGG | 3.46
GUGGGGG | 4.47
GGACGGG | 4.52
GCGGGGC | 2.47
UCCUUUG | -0.876
GAUAUGG | 3.3

Sequence | RNAcompete 7-mer binding Z-score
UUGAGGC | 0.115
CUCGCAG | -0.11
AAUAGGU | 1.37
GUCCAGA | -0.474
CAAGGAA | 1.48
GGCCUGC | -0.428
AUCCUAC | -0.87
ACGUCAU | -0.513
CCGGGGG | 1.54
CUGGGAG | 1.66
UCUGGUA | -0.435
UCGAGGG | 1.95
UGGAGGA | 2.87
CAAGUAA | -0.275
AUUGAGG | 1.63
AAAGGGC | 2.62
AACCAUC | -0.763
UCCGAUG | -0.464
CUUUAUG | -0.763
UGGGUUU | 2.64
GUCAGCC | -0.448
AUGGACA | 1.95
AUACUAG | -0.337
CUCGCAC | -0.587

Sequence | RNAcompete 7-mer binding Z-score
AUAGGGG | 3.9
GGGUGCA | 2.74
GUGGAGG | 3.91
UGAAGGC | 1
UAGCGGA | 1.13
UGGGCCU | 0.335
AUAAGGA | 2.08
UGGGUCG | 2.09
UAGGAAA | 1.47
AUAGGUG | 2.64
GGGAGGC | 2.92
GUGGGUU | 3.11
GCGCCCC | -0.0934
UCCAGAG | -0.35
UUAGGCU | 0.095
UGAGCGG | 2.38
UUGUUUG | 0.0138
GGGAAAG | 4.79
AAUGGGU | 3.89
GAUGGAC | 1.78
AGGGAUU | 2.3
AGAAAGG | 4.58
UCCGAUA | -0.746
GUGUGGU | 2.39

Sequence | RNAcompete 7-mer binding Z-score
GCCAGUA | -0.288
CAUAACA | -0.444
AGCGGGU | 3.07
CGACAAC | -0.542
CAUGGGA | 1.95
ACUGCUG | -0.675
CAAUGGA | 1.1
ACGCUCU | -0.688
AGAUAGU | 0.0853
GAGAUGU | 0.361
AGAGGUG | 2.04
UGGAGGG | 4.07
UGAGGGG | 3.64
UUAGGGA | 2.03
GAGCUGA | 0.417
AUCUUAU | -0.863
AGGGUCG | 1.41
AAUGGUA | 2.63
GAUGGGG | 4.43
UAGGGCG | 2.22
GCUGAAG | 0.699
